Bioassay records as filed in PubChem.
The list is not random: actives were taken first. Their share in the collection is about 3.5%.
GPR151 ag: activators of human GPR151; activation, % at 11.2 µM; actives 1% (n = 650,000); Q8TDV0; AID 1508602; PathHunter beta-arrestin GPR151 cells, luminescence; in the data active = activation above about 4.9%;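 also: 0% = median of compound wells and 100% = cells with positive control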
MITF primary: blocks human microphthalmia-associated transcription factor; AlphaScreen MITF homodimerization, bead proximity signal; inhibition, % at 2.6 µM; actives 0.91% (n = 650,000); AID 1259374; in the data active = inhibition above about 50%;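 also: 0% = vehicle wells with protein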
FBW7 act: activators of human E3 ligase FBW7; Q969H0; AlphaScreen FBW7–phospho-cyclin E peptide binding, activator screen; normalized activity (activation), % at 26.1 µM; actives 0.13% (n = 650,000); AID 1259310; in the data active = normalized activity above about 1.9%;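 also: purified mutant Fbw7 with reduced substrate affinity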
Target sequence (Q969H0 whole entry, looked up): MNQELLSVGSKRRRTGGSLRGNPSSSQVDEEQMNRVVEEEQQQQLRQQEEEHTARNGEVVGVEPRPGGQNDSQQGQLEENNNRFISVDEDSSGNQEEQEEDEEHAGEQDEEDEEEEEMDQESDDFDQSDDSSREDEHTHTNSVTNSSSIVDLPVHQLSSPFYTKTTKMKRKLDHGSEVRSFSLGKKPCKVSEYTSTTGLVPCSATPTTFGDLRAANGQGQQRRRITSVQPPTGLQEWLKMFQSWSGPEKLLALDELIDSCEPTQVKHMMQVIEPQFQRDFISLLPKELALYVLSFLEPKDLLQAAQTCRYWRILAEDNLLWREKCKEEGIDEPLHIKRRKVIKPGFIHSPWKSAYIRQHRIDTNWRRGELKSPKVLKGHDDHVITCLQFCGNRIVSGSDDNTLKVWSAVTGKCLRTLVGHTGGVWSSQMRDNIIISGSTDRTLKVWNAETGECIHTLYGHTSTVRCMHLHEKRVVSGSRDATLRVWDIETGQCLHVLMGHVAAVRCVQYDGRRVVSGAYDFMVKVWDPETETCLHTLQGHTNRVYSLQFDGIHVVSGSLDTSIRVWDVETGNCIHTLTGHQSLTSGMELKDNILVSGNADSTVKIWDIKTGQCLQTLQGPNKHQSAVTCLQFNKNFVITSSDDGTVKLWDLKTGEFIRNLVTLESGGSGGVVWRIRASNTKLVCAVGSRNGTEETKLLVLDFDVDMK
TEAD-YAP inh: TEAD-YAP interaction inhibition; HEK-TIYL cells, TEAD-Gal4/YAP UAS-luciferase luminescence; inhibition, % at 9.12 µM; actives 1.4% (n = 640,000); AID 1259422; in the data active = inhibition above about 32%;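 also: 0% = median of test compound wells and 100% = reference inhibitor wells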
GPR151 conf act: human GPR151 activation, confirmation screen; shares compounds with GPR151 ag; GPR151 PathHunter beta-arrestin cells, luminescence, 90 min; % of EA-reagent control over plate median; activation, % at 11.2 µM; 6,700 tested, under 10 active;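 active = mean percent activation across replicates above the confirmation screen cutoff of 4.91%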
GPR119 ag: activates human GPR119 in a GPR151 counter-screen; actives 0.3% (n = 6,700); shares compounds with GPR151 ag; GPR119 PathHunter beta-arrestin cells, luminescence, 90 min; 0 = compound-well median, 100 = enzyme-acceptor control; activation, % at 11.2 µM;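 active = mean percent activation in the counterscreen above 29.09%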;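 also: counterscreen on off-target GPR119 to flag nonselective hits from the GPR151 activator screen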
* = called active by the depositor; · = not tested or not shown; ! = not confirmed by another sample.

SMILES	GPR151 ag	MITF primary	FBW7 act	TEAD-YAP inh	GPR151 conf act	GPR119 ag
Cc1ccn2c(C(=O)NCC(C)C)c(C)nc2c1	1	0	0	5	·	·
COc1ccc(CC(=O)NC(C)C(c2cccs2)N2CCN(C)CC2)cc1OC (configuration not stated)	0	5	0	3	·	·
CCOC(=O)CC1=C(C(=O)OCC)C(c2cccc(Cl)c2Cl)C(C#N)=C(N)O1 (configuration not stated)	2	-1	0	1	·	·
NC(=O)c1ccsc1NC(=O)CSc1ccc(Cl)cc1	9.5*	-1	0	-33	-1	7
O=C(CCl)Nc1ncc(Cc2ccccc2)s1	0	-11	1	-4	·	·
CCCOc1ccc(N2C(=O)C3C(C2=O)C2(C)CC3(C)CC2=O)cc1 (configuration not stated)	7.8*	11	0	-4	0	-11
COc1ccc(NC(=S)Nc2ccc(S(=O)(=O)N3CCOCC3)cc2)c(OC)c1	5.2*	6	0	5	1	4
Cc1ccc(NC(=O)N2CCOCC2)cc1	-1	-11	0	-3	·	·
CC(=O)Nc1ccc(NC(=O)C/C(C)=N/NC(=O)C(=O)NCCO)cc1	5.8*	-1	0	-1	1	6
Cc1ccc(Cl)cc1NC(=O)c1c(-c2c(Cl)cccc2Cl)noc1C	6.0*	16	0	4	0	2
COc1ccc2nc(-c3ccc(C)c(NS(=O)(=O)c4cccc(C)c4)c3)cn2n1	-2	3	0	-13	·	·
COc1cccc2cc3c(=O)n(-c4ccccc4)nc-3oc12	10*	7	0	13	1	1
O=CN1CCN(C(=O)COc2ccc(Br)cc2)CC1	1	-10	0	1	·	·
Cc1cccc(-n2c(SCC(=O)Nc3nccs3)nnc2-c2cccnc2)c1C	-1	-24	0	-1	·	·
CCOCCOC(=O)c1ccc(NC(=O)COc2ccc(OC)cc2)cc1	0	3	-1	9	·	·
CNC(=O)c1c(NC(=O)c2nc(SC)ncc2Cl)sc2c1CCCC2	0	5	1	9	·	·
CCOC(=O)C(N)CSC1CCCCO1 (configuration not stated)	8.2*	35	0	-5	0	-1
O=C(Nc1ccc2c(c1)CN(C(=O)Cn1c(=O)oc3ccccc31)CC2)C1CCCO1 (configuration not stated)	6.8*	13	0	-2	-1	-7
O=C(NC1CC1)c1cnc(Nc2ccc(C(F)(F)F)cc2)s1	4.9*	5	0	1	1	-1
Cc1ccc(S(=O)(=O)Nc2cc(SCC(=O)O)c(O)c3ccccc23)c(C)c1	-1	12	0	-19	·	·
Oc1ccc(Nc2ncnc3ccc(I)cc23)cc1	8.2*	8	0	16	2	8
COC(=O)C1=CN(Cc2ccc(OC)c(OC)c2)C=C(C(=O)OC)C1c1ccc(C(C)C)cc1	0	5	0	-15	·	·
Cc1cccc(NC(=O)Nc2nnc(N3CCCCC3)s2)c1C	4	2	0	-7	·	·
CC1CN(S(=O)(=O)c2cccc(C(=O)OCC#N)c2)CC(C)O1 (configuration not stated)	-1	2	0	-1	·	·
CC(c1ccccc1)C(CC(=O)O)C(=O)Nc1ccc(Cl)cc1 (configuration not stated)	-1	-10	0	1	·	·
SMILES	GPR151 ag	MITF primary	FBW7 act	TEAD-YAP inh	GPR151 conf act	GPR119 ag
COc1ccccc1N/N=C(\C)c1ccc([N+](=O)[O-])o1	5.7*	5	0	21	1	5
COc1ccc(Br)c(C(=O)N/C(=C/c2cccc([N+](=O)[O-])c2)C(=O)Nc2cc(Cl)ccc2C)c1	0	-7	0	10	·	·
Cc1c(O)ccc(C(=O)CN2CCN(c3ccccc3)CC2)c1O	0	8	0	-1	·	·
CCOC(=O)Nc1nnc(Cc2ccc(Cl)c(Cl)c2)s1	5.8*	15	0	0	1	-4
CCOc1ccccc1/C=C1\Oc2c(ccc(O)c2CN2CCN(CCO)CC2)C1=O	6.8*	2	0	1	0	6
Cc1nccn1CCNC(=O)c1cccc2ccccc12	6.0*	-1	0	1	-1	-10
Cc1ccc(NC(=O)NCC2CCCN2S(=O)(=O)c2ccc(C)cc2)cc1 (configuration not stated)	5.8*	0	0	-35	-1	-18
O=c1c2cnn(-c3ccc(F)cc3)c2ncn1Cc1c(F)cccc1Cl	-1	16	0	3	·	·
C=CCSc1nnc(C2CCCN(Cc3ccc4c(c3)OCO4)C2)n1C (configuration not stated)	-2	12	0	0	·	·
CC1=C(C(=O)Nc2ccc(F)c(F)c2)C(c2cccs2)NC(=O)N1 (configuration not stated)	5	1	0	3	·	·
COc1ccc(-c2nnc3n2N=C(c2ccc(F)cc2)CS3)cc1	-1	15	1	14	·	·
CCOC(=O)CSc1nc2sc(C(=O)OCC)c(C)c2c(=O)n1Cc1ccc2c(c1)OCO2	-1	0	0	7	·	·
OC1(c2cccc(F)c2)CCN(Cc2ccncc2)CC1	6.1*	20	1	-15	1	17
O=[N+]([O-])c1ccccc1S(=O)(=O)NCc1ccco1	7.1*	14	0	-23	0	13
CC(C)CC(NCCC(O)c1ccccc1)C(=O)O (configuration not stated)	8.3*	8	0	7	-1	6
COc1ccccc1N=C(NN)c1ccc2ccccc2n1	0	10	0	-32	·	·
CCOC(=O)c1c(NC(=O)C2C3C=CC(C3)C2C(=O)O)sc2c1CCCCC2 (configuration not stated)	5.5*	5	0	16	0	-7
COc1ccc(-c2nc(N)c3ncn(-c4ccccc4)c3n2)cn1	0	-3	0	-4	·	·
C=CCNC(=O)/C(=C/c1ccc(OC(C)=O)c(OC)c1)NC(C)=O	1	11	0	-3	·	·
CCOC(=O)c1c(/N=c2\oc3ccc(OC)cc3cc2C(=O)Nc2ccccc2OC)sc(C)c1C	0	1	0	16	·	·
